# Measurements as given in ChEMBL document CHEMBL3988442, “University of Dundee, Small-Polar-MMV Screening Library” (2021).
# Screen size: about 66,000 compounds; about 960 (1.5%) showed an effect of 50% or more. The entries come from a sample that favours strong results as a whole.
# Tested on: Trypanosoma brucei
# Experiment: Trypanosoma brucei 72 hour study
# Format: functional, organism-based
# Parameters: scale not given: in the data most compounds retested in dose-response had high values
smiles,measurement,setting,value
O=C(O)C(F)(F)F.c1csc(CN2C[C@H](OCC3CCOCC3)[C@H]3COC[C@H]32)n1,Percent Effect,"30.3 µM, […]",-15.06%
CS(=O)(=O)N1CC[C@H]2OCC[C@@]2(C(=O)NCCc2ccccn2)C1.O=C(O)C(F)(F)F,Percent Effect,"30.3 µM, […]",-43.43%
CC(C)(C)n1ncc(NCC(O)c2ccc(F)c(F)c2)c(Cl)c1=O (configuration not stated),Percent Effect,"30 µM, 30.03 µM",-7.617%
CN(Cc1ccccn1)C(=O)[C@H]1CO[C@H]2CCN(CC3CC3)C[C@H]2C1.O=C(O)C(F)(F)F.O=C(O)C(F)(F)F,Percent Effect,"30.3 µM, […]",-96.69%
CNc1ncccc1C(=O)N1CCc2c(nc(N)[nH]c2=O)C1,Percent Effect,"30 µM, 30.03 µM",-10.23%
O=C(O)C(F)(F)F.O=C(O)C(F)(F)F.c1cncc(CN2CCc3c(nnn3CC3CC3)C2COCC2CC2)c1 (configuration not stated),Percent Effect,"30 µM, 30.03 µM",26.56%
O=C(Nc1ccccc1)C1=CC2(CCNCC2)c2ccccc21,Percent Effect,"30.3 µM, […]",93.57%
CC(=O)N1CCC2(C=C(C(=O)NC3CC3)c3ccccc32)CC1,Percent Effect,"30.3 µM, […]",3.653%
O=C(C1=CC2(CCNCC2)c2ccccc21)N1CCCC1,Percent Effect,"30 µM, 30.03 µM",-13.07%
CC(=O)N1CCCC(c2ccc(Cc3ccccc3)cn2)C1 (configuration not stated),Percent Effect,"30.3 µM, […]",98.95%
CC(=O)N1CCCC(c2ccc(Br)cn2)C1 (configuration not stated),Percent Effect,"30.3 µM, […]",11.45%
CC(=O)N1CCCC(c2ccccn2)C1 (configuration not stated),Percent Effect,"30.3 µM, […]",-37.51%
CC1(C)CN(Cc2csc(CS(C)(=O)=O)n2)Cc2ccccc21,Percent Effect,"30.3 µM, […]",100.6%
CS(=O)(=O)Cc1nc(CN2CCc3ccccc3CC2)cs1,Percent Effect,"30.3 µM, […]",3.123%
CS(=O)(=O)Cc1nc(CN2CCOc3ccccc3C2)cs1,Percent Effect,"30.3 µM, […]",7.732%
CCc1noc(CN(C)CC(c2cccs2)N2CCOCC2)n1 (configuration not stated),Percent Effect,"30.3 µM, […]",-14.32%
O=C1CC[C@]2(CC[C@@H](NC(=O)NCc3ccccc3)CC2)N1,Percent Effect,"30.3 µM, […]",-21.31%
CC(C)C[C@@H]1N[C@H](C(=O)NC2CCOCC2)Cc2c[nH]c3cccc1c23,Percent Effect,"30.3 µM, […]",74.51%
CCc1cccc(N2CCC(NC(=O)C3CCOCC3)CC2)c1,Percent Effect,10 µM,-25.13%
same,Percent Effect,"30.3 µM, […]",-1.63%
CC(C)C[C@@H]1N[C@H](C(=O)NCC2CC2)Cc2c[nH]c3cccc1c23,Percent Effect,"30.3 µM, […]",62.49%
CC(C)C[C@@H]1N[C@H](C(=O)NC(C)C)Cc2c[nH]c3cccc1c23,Percent Effect,"30.3 µM, […]",19.91%
COC(=O)[C@@H]1Cc2c[nH]c3cccc(c23)[C@H](CC(C)C)N1,Percent Effect,"30.3 µM, […]",0.4079%
O=C(NC1CCOCC1)C1CC(=O)N(Cc2ccccn2)C1 (configuration not stated),Percent Effect,"30 µM, 30.03 µM",11.72%
Cc1cnn(C2CCCN(C(=O)Cc3ccc(C#N)cc3)C2)c1 (configuration not stated),Percent Effect,10 µM,-12.45%
same,Percent Effect,"30.3 µM, […]",-6.124%
CC(C)=CCN1C(=O)[C@H]2CC[C@@H]1CN(c1ncccc1F)C2,Percent Effect,"30 µM, 30.03 µM",-6.371%
Cc1cc(=O)n(CCNS(=O)(=O)c2cccc(C(F)(F)F)c2)cn1,Percent Effect,"30 µM, 30.03 µM",-14.9%
O=C(O)C(F)(F)F.O=C(O)C(F)(F)F.c1cncc(-c2ccc3c(c2)CCC32CCN(Cc3nccs3)CC2)c1,Percent Effect,"30.3 µM, […]",13.64%
O=C(O)C(F)(F)F.O=C(O)C(F)(F)F.c1cncc(-c2ccc3c(c2)CCC32CCN(Cc3ccco3)CC2)c1,Percent Effect,"30.3 µM, […]",53.48%
CN(C)CC(=O)N1CCC2(CCc3cc(-c4cccnc4)ccc32)CC1.O=C(O)C(F)(F)F.O=C(O)C(F)(F)F,Percent Effect,"30.3 µM, […]",1.858%
CNC(=O)CN1CC[C@H]2CN(C(=O)c3cccc(C)c3)C[C@H]2C1.O=C(O)C(F)(F)F,Percent Effect,"30.3 µM, […]",-49.02%
CC[C@@H](C)[C@@H](N)C(=O)Nc1cccc(-c2cnc(N(C)CCO)nc2)c1,Percent Effect,"30.3 µM, […]",-10.78%
CC[C@@H](C)[C@@H](N)C(=O)Nc1cccc(-c2cnc(N)nc2)c1,Percent Effect,"30.3 µM, […]",-21.58%
CC[C@H](C)[C@H](N)C(=O)Nc1nc(-c2cnc(N3CCOCC3)nc2)cs1,Percent Effect,"30.3 µM, […]",13.61%
CC[C@@H](C)[C@@H](N)C(=O)Nc1cccc(-c2cnc(N(C)C)nc2)c1,Percent Effect,"30.3 µM, […]",97.6%
CC[C@H](C)[C@H](N)C(=O)Nc1nc(-c2cnc(N(C)CCO)nc2)cs1,Percent Effect,"30.3 µM, […]",-2.058%
CC[C@H](C)[C@H](N)C(=O)Nc1nc(-c2cnc(N(C)C)nc2)cs1,Percent Effect,"30.3 µM, […]",53.79%
COc1ccc(N(c2ccccc2)c2ccc(C(=O)O)s2)cc1,Percent Effect,"30.3 µM, […]",-3.945%
O=C(O)CC(O)(CC(=O)O)C(=O)O.OCCN(Cc1ccncc1)CC1(c2ccc(Cl)cc2)CC1,Percent Effect,"30.3 µM, […]",-34.12%
Cn1cnc2c1C(COCC1CCOCC1)CN(C1CCOCC1)C2.O=C(O)C(F)(F)F.O=C(O)C(F)(F)F (configuration not stated),Percent Effect,"30 µM, 30.03 µM",15.95%
Cl.c1cnc2c(c1)cc([C@H]1CCCO1)n2CCN1CCCC1,Percent Effect,"30.3 µM, […]",24.71%
Cn1cccc1C(=O)N1CCC2(CCCN2Cc2ccccc2)CC1.O=C(O)C(F)(F)F,Percent Effect,"30 µM, 30.03 µM",11.3%
Cc1nn(C)c2c(=O)n(CC(=O)Nc3cc(Cl)cc(Cl)c3)nnc12,Percent Effect,"30 µM, 30.03 µM",63.83%
CCn1nc(C)c2nnn(CC(=O)Nc3cccc(Cl)c3)c(=O)c21,Percent Effect,"30 µM, 30.03 µM",35.21%
CCn1nc(C)c2nnn(CC(=O)Nc3ccccc3)c(=O)c21,Percent Effect,"30.3 µM, […]",-5.47%
CCn1nc(C)cc1C(=O)N1C[C@@H]2C[C@@H](C)O[C@@H]2C1.O=C(O)C(F)(F)F,Percent Effect,"30.3 µM, […]",3.708%
COCC1CN(C(=O)c2ccoc2)Cc2cnn(CC3CCOCC3)c21.O=C(O)C(F)(F)F (configuration not stated),Percent Effect,"30.3 µM, […]",-46.76%
NC1C=C(C(F)(F)F)NC=C1c1ccccc1 (configuration not stated),Percent Effect,"30.3 µM, […]",8.109%
CC(C)CC(=O)N1C[C@@H]2CCN(c3cnccn3)C[C@@H]2C1.O=C(O)C(F)(F)F,Percent Effect,"30.3 µM, […]",-10.22%
CC(C)(C)S(=O)(=O)CCNC(=O)c1ccc2ccccc2c1,Percent Effect,"30 µM, 30.03 µM",-8.633%
CC(C)(C)S(=O)(=O)CCNC(=O)c1ccc2cc[nH]c2c1,Percent Effect,"30 µM, 30.03 µM",101.8%
CC(C)(C)OC(=O)NCCNC(=O)c1ccc2cc[nH]c2c1,Percent Effect,"30 µM, 30.03 µM",3.798%
CN1CCN(CCO)C(=O)C12CCN(Cc1ccsc1)CC2.O=C(O)C(F)(F)F.O=C(O)C(F)(F)F,Percent Effect,"30.3 µM, […]",-7.984%
CN(C(=O)[C@H]1CSCN1C(=O)OC(C)(C)C)C1CC1,Percent Effect,"30 µM, 30.03 µM",-17.54%
Cn1nc2c(cc1=O)CN(Cc1coc(-c3cccc(F)c3)n1)CC2,Percent Effect,"30.3 µM, […]",75.84%
Cn1nc2c(cc1=O)CN(Cc1coc(-c3ccccc3)n1)CC2,Percent Effect,"30.3 µM, […]",-6.992%
Cn1nc2c(cc1=O)CN(Cc1coc(-c3ccc(F)cc3)n1)CC2,Percent Effect,"30.3 µM, […]",21.89%
CN1CCN(c2ccc(F)cc2NC(=O)NCc2ccon2)CC1,Percent Effect,"30.3 µM, […]",-94.37%
Cc1nccn1CC1CCN(C(=O)Cc2ccccc2)CC1,Percent Effect,"30 µM, 30.03 µM",-11.09%
CC(C)N(C)Cc1cnc2n1CCN(Cc1ccsc1)C2.O=C(O)C(F)(F)F.O=C(O)C(F)(F)F,Percent Effect,"30.3 µM, […]",-0.145%
Cc1cc(-c2nccs2)nc(C2CCN(Cc3ccc(F)cc3)CC2)n1.Cl,Percent Effect,"30.3 µM, […]",-1.786%
CC(C)(C)c1cc(NC(=O)CN2CCc3cncnc3C2)on1,Percent Effect,"30.3 µM, […]",8.588%
same,Percent Effect,"10 mM, 10 mM as filed; unlikely as a test dose",-38.22%
Cc1cc(NC(=O)CN2CCc3cncnc3C2)on1,Percent Effect,"30.3 µM, […]",8.362%
same,Percent Effect,"10 mM, 10 mM as filed; unlikely as a test dose",-44.64%
CC(C)c1cc(NC(=O)CN2CCc3cncnc3C2)on1,Percent Effect,"30 µM, 30.03 µM",51%
COC[C@@H]1CCC[C@@]12CN(Cc1ccco1)CCO2.O=C(O)C(F)(F)F,Percent Effect,"30 µM, 30.03 µM",-1.793%
CCn1cc(N2Cc3nc(N4CCCC4)ncc3C2=O)cn1,Percent Effect,"30.3 µM, […]",-27.06%
Cc1cccnc1N1CCN(C(=O)C(C)n2ccnc2C(C)C)CC1 (configuration not stated),Percent Effect,"30 µM, 30.03 µM",78.55%
CC(C)c1nccn1C(C)C(=O)N1CCN(c2ccccc2Cl)CC1 (configuration not stated),Percent Effect,"30 µM, 30.03 µM",16.25%
Cc1cc(N2CCN(C(=O)C(C)n3ccnc3C(C)C)CC2)cc(C)n1 (configuration not stated),Percent Effect,"30 µM, 30.03 µM",-26.06%
CN(C)CC1CN(C(=O)CCc2ccccc2)Cc2nccn2C1.O=C(O)C(F)(F)F (configuration not stated),Percent Effect,"30 µM, 30.03 µM",-27.78%
O=C1O[C@@H]2CN(Cc3ccccc3)C[C@@H]2N1CCCN1CCOCC1,Percent Effect,"30 µM, 30.03 µM",65.91%
O=C1O[C@@H]2CN(Cc3ccncc3)C[C@@H]2N1CCCN1CCOCC1,Percent Effect,"30 µM, 30.03 µM",-21.02%
O=C1O[C@@H]2CN(CCc3ccccc3)C[C@@H]2N1CCCN1CCOCC1,Percent Effect,"30 µM, 30.03 µM",-26.55%
CC(C)CC(=O)N1CC[C@@H]2[C@H](CC1)N(Cc1cccnc1)CCS2(=O)=O.O=C(O)C(F)(F)F.O=C(O)C(F)(F)F,Percent Effect,"30.3 µM, […]",-39.88%
Cc1cccc(CN(Cc2ccccn2)Cc2ncc(C(C)(C)C)o2)c1,Percent Effect,"30.3 µM, […]",99.39%
CCN(Cc1cccc(Cl)c1)Cc1ncc(C(C)(C)C)o1,Percent Effect,"30.3 µM, […]",-76.17%
Cc1cccc(CN(Cc2ccccn2)S(=O)(=O)N(C)C)c1,Percent Effect,"30.3 µM, […]",5.656%
CCN(CCSc1ccccc1)C(=O)c1cn([C@H]2CC[C@@H](N)CC2)nn1,Percent Effect,"30.3 µM, […]",-71.42%
Cc1ccc(SCCCNC(=O)c2cn([C@H]3CC[C@@H](N)CC3)nn2)cc1,Percent Effect,"30.3 µM, […]",59.21%
Cc1ccc(SCCN(C)C(=O)c2cn([C@H]3CC[C@@H](N)CC3)nn2)cc1,Percent Effect,"30.3 µM, […]",-119%
CCCc1nc(CN2CCCC2Cn2cncn2)cs1 (configuration not stated),Percent Effect,"30 µM, 30.03 µM",2.721%
CCCc1nc(CN2CCCCC2Cn2cncn2)cs1 (configuration not stated),Percent Effect,"30.3 µM, […]",101.4%
same,Percent Effect,"10 mM, 10 mM as filed; unlikely as a test dose",-40.08%
CC(=O)Nc1nc(CN2CCCC2Cn2cccn2)cs1 (configuration not stated),Percent Effect,"30.3 µM, […]",98.13%
CC(=O)Nc1nc(CN2CCCCC2Cn2cccn2)cs1 (configuration not stated),Percent Effect,"30 µM, 30.03 µM",16.1%
CC(=O)Nc1nc(CN2CCCC2Cn2cncn2)cs1 (configuration not stated),Percent Effect,"30 µM, 30.03 µM",3.686%
CN(C)C(=O)Cc1nc(CN2CCCC2Cn2cccn2)cs1 (configuration not stated),Percent Effect,"30.3 µM, […]",-75.86%
CN(C)C(=O)Cc1nc(CN2CCCCC2Cn2cccn2)cs1 (configuration not stated),Percent Effect,"30 µM, 30.03 µM",-14.9%
CC(C)c1nc(CN2CCCCC2)cs1,Percent Effect,"30 µM, 30.03 µM",11.44%
CC(C)c1nc(CN2CCCCC2Cn2cncn2)cs1 (configuration not stated),Percent Effect,"30.3 µM, […]",7.247%
same,Percent Effect,"10 mM, 10 mM as filed; unlikely as a test dose",-40.32%
CCCc1nc(CN2CCCC2Cn2cccn2)cs1 (configuration not stated),Percent Effect,"30.3 µM, […]",100.2%
CN(C)C(=O)Cc1nc(CN2CCCCC2Cn2cncn2)cs1 (configuration not stated),Percent Effect,"30.3 µM, […]",-54.68%
CC(C)c1nc(CN2CCCC2CN2CCCC2)cs1 (configuration not stated),Percent Effect,"30.3 µM, […]",99.84%
